The text below walks through data of PubChem BioAssay (NCATS).

The nature of assay [1]: HEK293 12hr Apoptosis Induction qHTS against the NCATS CANVASS Library (AID 1347361). An outline of the steps:
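Cells are seeded, dosed with an 11-point compound series and incubated 12 hours. Caspase-3/7 activity is detected by luminescent DEVD-substrate reagent after 15 minutes at room temperature.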
A general note: In qHTS, concentration-response curves come from the screen itself.

The nature of assay [2]: SDT Cancer Cell Toxicity qHTS against the NCATS CANVASS Library (AID 1347365). Also: nearly all actives have a fitted effect of over 60% in size. An outline of the steps: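 SDT dog glioma cells (500/well) exposed to an 11-point compound series for 72 hr at 37C, 5% CO2. Cytotoxicity read as ATP content by CellTiterGlo luminescence; bortezomib titration as control.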
Assay [3] can be described thus: KB-3-1 Cancer Cell Toxicity qHTS against the NCATS CANVASS Library (AID 1347366). Also: nearly all actives have a fitted effect of over 75% in size. An outline of the steps: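 Luminescence from CellTiter-Glo (10 min, room temperature) measured KB-3-1 viability after 72 hr compound exposure at 37C. Cells were seeded at 500/well and tested in an 11-point series.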
Assay [4] in a line: G06 Cancer Cell Toxicity qHTS against the NCATS CANVASS Library (AID 1347368). Also: nearly all actives have a fitted effect of over 60% in size. The method, boiled down:
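G06 dog glioma cells, 500 per well, exposed 72 hr at 37C, 5% CO2 to compounds in an 11-point series. Cytotoxicity read as ATP content by CellTiterGlo luminescence.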

Assay [5] can be described thus: qHTS for Hypoxia signaling pathway (HIF-1) antagonists against the NCATS CANVASS Library (AID 1347374).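 Also: HRE-bla ME-180 cells stimulated with cobalt chloride to stabilize HIF-1alpha; series mostly up to about 38 µM; nearly all actives have a fitted effect of over 60% in size.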 The method, boiled down:
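HRE-bla ME-180 cells in medium with 0.5% dialyzed FBS received compounds (11-point series) plus CoCl2 (60 uM addition stock) for 17 hrs at 37C. Beta-lactamase activity read with CCF4 (405 nm ex, 460/530 nm em); CellTiter-Glo viability measured in same wells.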

Assay [6] can be described thus: qHTS for H2AX Agonists against the NCATS CANVASS Library (AID 1347378).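 Also: phospho-H2AX S139 level in CHO-K1 lysates by TR-FRET emission ratio.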 The method, boiled down:
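CHO-K1, 1000 cells/well, o/n 37C; cpd several conc, 3 hr 37C, 0.76% DMSO; lyse 30 min RT; cryptate anti-pH2AX(S139) + d2 anti-H2AX, 24 hr RT; HTRF 665/620.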

Assay [7] is described as follows: Inflammasome Signaling qHTS Counterscreen: IL-1-beta AlphaLISA counterscreen against the NCATS CANVASS Library (AID 1347381).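 Also: cell-free check with purified IL-1β in medium and no THP-1 cells; series mostly up to about 57 µM.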 The method, boiled down: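 Cell-free interference check: compounds added to medium spiked with 4 pg purified IL-1β. Anti-IL-1β acceptor beads (6 ug/mL) with 0.6 nM biotinylated antibody added for 1 h at RT, then streptavidin donor beads (24 ug/mL) for 30 min in the dark. AlphaLISA read at 680/615 nm.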

A short description of assay [8]: Secretion counterscreen for inhibitors of the SERCaMP assay screened against the NCATS CANVASS Library (AID 1347390).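 Also: light from luciferase secreted into medium read as a measure of general secretion; series mostly up to about 77 µM.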 The method, boiled down: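 SH-SY5Y-GLuc STOP cells; 4 h attach; cpds 0.001 - 77 uM (qHTS, 11 pts), 20 h 37C/5% CO2; coelenterazine in glow buffer; luminescence, 5 s exposure.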
In general terms: The purpose of a counterscreen is to sort out artefacts and off-target activity.

Assay [9] can be described thus: qHTS for activators of Nrf2/ARE signaling pathway screened against the NCATS CANVASS Library (AID 1347391). Also: nearly all actives have a fitted effect of over 60% in size. The method, boiled down:
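ARE-bla HepG2 beta-lactamase reporter cells exposed to compounds for 16 h at 37C; CCF4 substrate 2 h, fluorescence at ex 405 nm, em 460/530 nm. Viability by CellTiter-Glo luminescence.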

A short description of assay [10]: qHTS for inhibitors of ER calcium dysfunction: SERCaMP assay screened against the NCATS CANVASS Library (AID 1347393).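 Also: series mostly up to about 77 µM; lower secreted reporter signal means inhibitor of ER calcium depletion; nearly all actives have a fitted effect of over 40% in size.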 The method, boiled down: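 SH-SY5Y GLuc-SERCaMP, 1000 cells/well, 4 h attach; cpd 16 h, 37C/5% CO2; thapsigargin (added as 6x 600 nM) 4 h; coelenterazine; luminescence. Reduced reporter release = ER Ca stabilization.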
Assay [11] can be described thus: Redox Reaction Profiling qHTS: Assay Interference Panel against the NCATS CANVASS Library (AID 1347401). An outline of the steps:
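Compounds in 11-point series incubated with 5 uM resazurin and 200 uM DTT in 50 mM HEPES pH 7.3, 50 mM NaCl. Resorufin fluorescence (Ex 525/Em 598) read before and after 15 min in the dark.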

Assay [12] is described as follows: HEK293 18hr Apoptosis Induction qHTS against the NCATS CANVASS Library (AID 1347357). An outline of the steps:
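Cells seeded at 500/well in DMEM + 10% FBS. Compounds pinned, 11 concentrations. 18 h, 37 degrees C/5% CO2. Caspase-Glo 3/7 added, 15 min RT dark, luminescence read.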

A short description of assay [13]: qHTS for Antimalaria activity screened against the NCATS CANVASS Library (AID 1347380). Also: nearly all actives have a fitted effect of over 40% in size. Also: potency is read from the fitted curve at half-maximal effect. An outline of the steps: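 Red blood cells infected with P. falciparum Dd2 (2.5% hematocrit final, 0.3% parasitemia) were exposed to compounds in an 11-point qHTS series for 72 hr at 37C under 5% O2 and 5% CO2. Lysis buffer with SYBR Green was then added for 18 hr, and fluorescence was read at 485/535 nm.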

Assay [14] concerns the target Cytochrome P450 3A4 (Homo sapiens) (UniProt P08684). As to the kind of experiment: qHTS Assay for Inhibitors and Substrates of Cytochrome P450 3A4 (AID 884). Also: series mostly up to about 57 µM; nearly all actives have a fitted effect of over 50% in size. An outline of the steps: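 20 nM human CYP3A4 with 25 uM Luciferin-PPXE (at KM) in 200 mM KPO4, preincubated 10 min with compound; NADPH regeneration started a 60 min RT reaction. Luciferin detected by luminescence, normalized to 57 uM ketoconazole as full inhibition.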

Assay [15] concerns the target Ubiquitin carboxyl-terminal hydrolase 1 (Homo sapiens) (UniProt O94782). As to the kind of experiment: Inhibitors of USP1/UAF1: Pilot qHTS (AID 504865).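 Also: rhodamine fluorescence freed from ubiquitin-rhodamine substrate followed over time; top concentration of the series differs between compounds; nearly all actives have a fitted effect of over 35% in size.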 An outline of the steps: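 In 50mM HEPES pH 7.8 containing 0.5mM EDTA, 1mM TCEP, 0.1 mg/ml BSA and 0.01% Tween-20, 1nM USP1/UAF1 is exposed to compound for 15 min, then Ub-Rho (150nM final) is added and fluorescence is read over time.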

A short description of assay [16]: ZIKV-mCherry secondary qHTS for Zika virus inhibitors (AID 1347158). Also: top concentration of the series differs between compounds. The method, boiled down: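 Vero cells (5,000/well) were given compound, then infected with ZIKV-mCherry at MOI 1 for 48–72 h at 37 °C. After PFA fixation and Hoechst staining, imaging gave percent mCherry-positive cells. The positivity threshold was RFU above 450, 3 SD over negative controls.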

Each structure is given as a SMILES string. Values without a mark were called inactive. Inconclusive results are not listed. Calls of active or inactive are those of the source. Calls follow the shape of the dose curve; as a rule, active = well fitted curve in the direction sought with a large enough effect; inconclusive = small, poorly fitted or top-dose-only effect, or another doubt; inactive = no such curve, though single readings can be large; an effect the other way counts as inactive or inconclusive. Numbered stars: 1 amine (or outer) side, 2 acyl side, 3 side chain; on linkers, the order of the positions; unused ones are H or OH. Square brackets hold non-standard residues; d marks the D form. Peptide text beside a SMILES is read from it. * marks the point of attachment. ξ: configuration not given here. X4 = O=C(C1CC2(c3ccc(O)cc3)c3ccccc3NC2N1[*:1])[*:2]; ξW = NC(Cc1c[nH]c2ccccc12)C(=O)O; ξY = NC(Cc1ccc(O)cc1)C(=O)O; Octanoyl = CCCCCCCC(=O)*

Chain of Ubiquitin carboxyl-terminal hydrolase 1 (Homo sapiens) (O94782 whole entry, looked up): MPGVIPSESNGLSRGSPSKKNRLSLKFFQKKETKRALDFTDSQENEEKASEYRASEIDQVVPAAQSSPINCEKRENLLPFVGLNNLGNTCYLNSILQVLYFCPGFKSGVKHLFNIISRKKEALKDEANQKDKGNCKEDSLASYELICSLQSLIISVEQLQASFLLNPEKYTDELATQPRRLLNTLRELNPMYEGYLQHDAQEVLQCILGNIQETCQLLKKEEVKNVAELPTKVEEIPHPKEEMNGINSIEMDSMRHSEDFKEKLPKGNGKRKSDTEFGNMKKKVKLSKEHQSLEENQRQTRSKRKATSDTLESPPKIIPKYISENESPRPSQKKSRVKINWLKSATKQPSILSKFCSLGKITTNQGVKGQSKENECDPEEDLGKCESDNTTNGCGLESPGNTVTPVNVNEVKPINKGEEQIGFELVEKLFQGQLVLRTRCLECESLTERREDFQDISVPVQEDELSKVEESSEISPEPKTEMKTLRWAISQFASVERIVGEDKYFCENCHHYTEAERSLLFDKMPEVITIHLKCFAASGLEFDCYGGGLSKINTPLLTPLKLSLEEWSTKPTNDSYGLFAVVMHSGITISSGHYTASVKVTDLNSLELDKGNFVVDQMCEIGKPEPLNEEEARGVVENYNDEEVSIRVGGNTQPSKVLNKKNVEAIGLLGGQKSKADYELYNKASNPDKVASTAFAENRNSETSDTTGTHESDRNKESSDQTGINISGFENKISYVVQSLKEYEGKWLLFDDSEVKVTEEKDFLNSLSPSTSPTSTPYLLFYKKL
Chain of Cytochrome P450 3A4 (Homo sapiens) (P08684 whole entry, looked up): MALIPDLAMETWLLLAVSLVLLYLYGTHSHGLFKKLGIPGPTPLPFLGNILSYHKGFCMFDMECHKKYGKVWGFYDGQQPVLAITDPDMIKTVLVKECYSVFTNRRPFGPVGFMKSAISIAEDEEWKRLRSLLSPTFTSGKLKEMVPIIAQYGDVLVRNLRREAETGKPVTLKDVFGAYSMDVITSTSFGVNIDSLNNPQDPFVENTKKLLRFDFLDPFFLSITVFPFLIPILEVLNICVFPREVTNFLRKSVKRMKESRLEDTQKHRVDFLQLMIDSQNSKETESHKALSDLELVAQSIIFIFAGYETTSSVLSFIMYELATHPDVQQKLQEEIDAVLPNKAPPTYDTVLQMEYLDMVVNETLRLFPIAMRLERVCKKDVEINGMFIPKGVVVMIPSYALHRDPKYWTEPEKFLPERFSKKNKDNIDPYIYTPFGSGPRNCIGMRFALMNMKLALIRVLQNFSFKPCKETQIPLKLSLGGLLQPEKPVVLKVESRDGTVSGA

For `CC1C(=O)C23CCC1C[C@@]21O[C@H]2C(C)(C)C=CC(=O)[C@@]23COC1=O` (stereo partly specified), the Potency result in [1], in assay [2], in [3], in assay [4], in [5] and in assay [6] was “inactive” in each case. In addition, the Potency result in assay [8], in assay [9], in [10] and in assay [11] was “inactive” throughout. The call in [7] was inactive.

As for `CCCCCCCC(=O)N[C@@H](CC(C)C)C(=O)N[C@H](C=O)CCC(=O)O` (Octanoyl-Leu-Glu-aldehyde), the Potency entry in assay [12], in assay [2], in assay [3], in assay [4], in assay [5] and in [6] was “inactive” in each case. In addition, the Potency entry in assay [8], in [9], in [10] and in assay [11] was “inactive” throughout. Moreover, the call in assay [7] was inactive.

For the molecule `O=c1cc(-c2ccc(O)cc2)oc2c([C@@H]3OC(CO)[C@H](O)[C@@H](O)[C@H]3O)c(O)cc(O)c12` (stereo partly specified), the Potency entry in assay [12], in assay [1], in assay [2], in assay [3], in assay [4] and in [6] was “inactive” each time. In addition, the Potency result in [9], in assay [10] and in assay [11] was “inactive” throughout. The Potency in [13] was 1.3 nM (active). The outcome in [7] was inactive.

Turning to `COc1cc(/C=C/C(=O)O)ccc1O`, the Potency entry in assay [14], in [15], in assay [12], in assay [1], in assay [2] and in [3] was “inactive” in each case. The Potency result in [4], in [5], in [6], in assay [9] and in assay [11] was “inactive” in each case. In addition, the Potency in assay [13] was 3.3 nM (active).

For `C/C=C/c1cc(OC)c2c(c1)[C@@H](C)[C@H](c1ccc(O)c(OC)c1)O2`, the Potency result in assay [12], in assay [1], in [2], in assay [6], in assay [13] and in [11] was “inactive” each time. In addition, the call in [7] was inactive.

Regarding `C=C[C@]1(C)CC[C@@H]([C@H](C)C(=O)/C=C/C(C)C)O1`, the Potency result in assay [2], in assay [4], in assay [5], in assay [6], in [8] and in assay [9] was “inactive” each time. Moreover, in [11], the Potency result is “inactive”. In addition, the result in assay [7] was inactive.

As to `CC[C@H](C)[C@H](NC(=O)C(Cc1ccc(O)cc1)NC(=O)C(Cc1c[nH]c2ccccc12)NC(=O)[C@H](C)N)C(=O)N1C(C(=O)NC(Cc2ccc(O)cc2)C(=O)O)CC2(c3ccc(O)cc3)c3ccccc3NC12` (stereo partly specified) (H-A[ξW][ξY]I[X4][ξY]-OH), the Potency entry in [12], in [2], in assay [3], in assay [4], in assay [6] and in assay [13] was “inactive” in each case. Also, the Potency result in assay [9] and in assay [10] was “inactive” throughout.

As for `Cc1ccc(S(=O)(=O)Nc2cc(SCC(=O)O)c(O)c3ccccc23)cc1[N+](=O)[O-]`, the Potency entry in [16] is “inactive”.

As to `C=C1/C=C\C(CCC)=C\c2csc(n2)C(C)NC(=O)C[C@@]2(CC(=O)O)CCC(=C)[C@H](C1)S2` (stereo partly specified), the Potency entry in assay [12], in [3], in assay [4], in assay [5], in assay [6] and in assay [10] was “inactive” in each case. In addition, the Potency result in assay [11] is “inactive”.
